Screening data as filed in PubChem.
GLP1R cytotox – cytotoxic in the GLP-1 receptor inverse agonist counter-screen | HEK293 cAMP-luciferase reporter cells, luminescence, 24 h | Potency, µM (top dose mostly 38.3 µM), actives largely listed as inhibitors | 410,000 compounds, 0.13% hits | AID 624418;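 also: loss of luciferase light is scored as toxicity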
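Seeding density was 200 cells/uL; after overnight-length (12 h) culture, 23 nL compounds went on for 24 h at 37 °C. Readout used a luciferase detection reagent, luminescence taken after 12 min at room temperature.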
GLP-1R agonist – activates the human GLP-1 receptor; P43220; HEK293 GLP-1R CRE-luciferase, luminescence, 4-6 h; cells express a hypersensitive GLP-1R form; Potency, µM (series often up to 45.6 µM), usual class: activators; 380,000 compounds, 0.007% hits; AID 624172
Target sequence (P43220 whole entry, looked up): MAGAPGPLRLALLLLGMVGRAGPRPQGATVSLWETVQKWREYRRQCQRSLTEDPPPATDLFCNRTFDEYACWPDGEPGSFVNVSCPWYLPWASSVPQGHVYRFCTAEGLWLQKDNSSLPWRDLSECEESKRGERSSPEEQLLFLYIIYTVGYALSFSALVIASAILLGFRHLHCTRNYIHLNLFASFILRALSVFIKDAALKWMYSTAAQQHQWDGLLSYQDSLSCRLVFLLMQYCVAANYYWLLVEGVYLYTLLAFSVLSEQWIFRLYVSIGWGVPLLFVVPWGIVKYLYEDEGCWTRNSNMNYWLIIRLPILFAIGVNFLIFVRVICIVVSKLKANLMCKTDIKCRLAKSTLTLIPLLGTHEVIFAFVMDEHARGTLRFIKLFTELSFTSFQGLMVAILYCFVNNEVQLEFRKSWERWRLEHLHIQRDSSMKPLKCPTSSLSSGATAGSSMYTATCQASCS
MmCpn inh – inhibitors of Methanococcus maripaludis chaperonin TRiC (MmCpn); purified Mm-Cpn ATPase, ADP Transcreener TR-FRET; Potency, µM (top dose mostly 76.9 µM), actives largely listed as inhibitors; 330,000 compounds, 0.031% hits; AID 504842; also: nearly all actives have a fitted effect of over 80% in size
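Inhibition of chaperonin ATP hydrolysis is measured as reduced ADP production, detected by competitive TR-FRET in which signal falls with ADP. Final enzyme 25 nM and ATP 10 uM, reacted 30 min at 37°C.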
GLP1R inv ag – GLP-1 receptor (human) inverse agonism | HEK293 GLP-1R CRE-luciferase, luminescence, 24 h; GLP-1R form is constitutively active | Potency, µM (series often up to 38.3 µM), usual class: inhibitors | 410,000 compounds, 1.6% hits; also: nearly all actives have a fitted effect of over 55% in size
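Stable HEK293 clone (constitutively active GLP-1R + cAMP-response luciferase); 200 cells/uL plated, 12 h pre-culture, compound 24 hr, 37 deg C/5% CO2; detection reagent 12 min RT; luminescence.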
uPA generation – blocks generation of uPA at the cell surface; AID 540303; Potency, µM (doses to about 38.3 µM), actives largely listed as inhibitors; 330,000 compounds, 0.31% hits; cell surface uPA generation assay, qHTS; active = well fitted inhibition curve with a large enough effect; inconclusive = small, poorly fitted or top-dose-only effect; inactive = no such curve, though single readings can be large or run the other way; tested in mouse RAW 264.7 cells; also: nearly all actives have a fitted effect of over 55% in size
CCT chaperon mod – modulators of cytosolic chaperonin (CCT/TRiC) activity | purified chaperonin ATPase assay, HTRF ADP detection, 30 min | activity change, % (no concentration beside the values), hits read low | AID 651819 | 360,000 compounds, 0.3% hits; in the data active = activity change below about -30%
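ATPase activity: ADP formed was measured by HTRF Transcreener (665/615 nm ratio) after 30 min at 37 deg C with 10 uM ATP. Compounds screened at one 76 uM concentration against 40 or 20 nM TRiC in Tris pH 7.4/KCl/MgCl2/DTT buffer.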
Hits are given with their value; . = inactive; ? = inconclusive; / = no result given. Shown are actives, neighbours in structure and some others; about 2.2% of the full set was active somewhere. Unless noted, calls follow the shape of the dose curve; as a rule, active = well fitted curve in the direction sought with a large enough effect; inconclusive = small, poorly fitted or top-dose-only effect, or another doubt; inactive = no such curve, though single readings can be large; an effect the other way counts as inactive or inconclusive.

SMILES	GLP1R cytotox	GLP-1R agonist	MmCpn inh	GLP1R inv ag	uPA generation	CCT chaperon mod
CN1CCN(c2oc(Cc3cccc4ccccc34)nc2C#N)CC1	.	.	.	?	.	.
CCc1c(C)sc2c1CCN(C(=O)Nc1cc(C)ccc1OC)C2c1ccc(F)cc1 (centres undefined)	.	/	/	?	/	/
O=C(OCC(F)(F)F)c1cccc(COc2ccc3ccccc3c2)c1	.	.	.	2.2µM	.	.
Cc1ccccc1C(=O)Nc1ccnn1C1CCN(Cc2c(C)n(C)c3ccccc23)CC1	.	.	.	11µM	.	.
COc1ccc(Cl)cc1NC(=O)Nc1ccccc1SC	.	.	.	.	.	.
N#CC(C#N)=C(N)CSc1cccc[n+]1[O-]	4.5µM	.	.	?	.	.
CN(C)c1nc(-c2ccccc2)ncc1S(=O)(=O)c1ccccc1	.	.	.	?	.	-32
COc1ccc(-c2c(C#N)c(SCC(=O)Nc3ccc(C)c(C)c3)nc(C)c2C(=O)Nc2ccccc2)cc1OC	.	/	/	.	/	/
O=C(NCc1ccccc1Cl)c1ccc(-n2cnc3cccnc32)cc1	.	.	/	.	/	/
C/C(=N\Nc1nc2ccccc2nc1C)c1ccccc1O	.	.	.	?	.	.
Cc1cccc(OCCSc2nc3ccc(NC(=O)c4cccs4)cc3s2)c1	.	/	/	?	/	/
c1cc2cc(-c3c(-c4ccc5c(c4)OCO5)noc3-c3ccsc3)ccc2[nH]1	.	.	.	?	.	.
COc1cc2c(cc1O)CCN[C@@]21CS[C@H]2c3c(OC(C)=O)c(C)c4c(c3C(COC1=O)N1C2C2c3c(cc(C)c(OC)c3O)CC([C@@H]1O)N2C)OCO4 (some centres undefined)	/	.	/	/	/	/
COc1ccc(Cl)cc1NC(=O)Cn1nc(C(F)(F)F)c2c1CCCC2	.	.	/	13µM	/	/
COC(=O)C1=C(C)N(c2ccc(OC)cc2)C(C)=C(C(=O)OC)C1c1ccc(OC)cc1	.	.	.	?	.	.
O=C(Nc1ccc2c(c1)OCO2)c1cc(C2CCCCN2C(=O)c2ccc3c(c2)CCO3)on1 (centres undefined)	.	.	/	10µM	/	.
Cc1ccc(Cn2c(=O)c3cccnc3n(CC(=O)Nc3cc(Cl)ccc3C)c2=O)cc1	.	/	/	.	/	/
Cc1ccc(NC(=S)N=Nc2c(O)n(C)c3ccc(S(=O)(=O)N4CCOCC4)cc23)cc1	0.63µM	.	.	.	.	.
Cc1ccc(-n2ncc(C(=O)NCCCN3CCN(C)CC3)c2C2CCN(C(=O)OC(C)(C)C)CC2)cc1	.	/	/	.	/	/
COc1cc(OC)c2c(-c3cccc(-c4ccc(O)cc4)c3)cc(=O)oc2c1	.	.	.	.	?	.
CC(c1cccs1)N(C)Cc1nc(CCc2ccccc2)no1 (centres undefined)	.	.	.	10µM	.	.
CCCC(=O)NC(c1ccco1)c1c(O)ccc2ccccc12 (centres undefined)	.	.	.	?	/	.
COC(=O)c1[nH]c2cc(C)ccc2c1NC(=O)CN1CCCc2ccccc21	.	.	.	.	.	.
CCOC(=O)Cn1cccc1-c1nc(-c2ccc(OC)cc2)c(-c2ccc(OC)cc2)s1	/	.	/	/	/	/
O=C1[C@H]2[C@@H](c3ccccc3)N[C@]3(CCCN(Cc4ccc(C(F)(F)F)cc4)C3=O)[C@H]2C(=O)N1Cc1ccccc1	.	.	/	11µM	/	.
O=C(c1ccc(Br)s1)N1CCN(Cc2ccc3c(c2)OCO3)CC1	.	.	.	?	/	.
O=C(CCCCn1c(=O)c2ccccc2n(Cc2cccc(F)c2)c1=O)NCc1ccc2c(c1)OCO2	.	.	/	.	/	/
CCC1=Nc2cc(C(=O)NCc3cccnc3)ccc2Sc2ccc(C)cc21	?	.	.	1.78µM	.	.
CCCCCC1CCC(c2n[nH]c(=S)n2C)CC1 (centres undefined)	3.2µM	.	.	?	.	.
Cc1ccc(N(C)S(=O)(=O)c2cccc(C(=O)N(C)Cc3cnn(-c4ccccc4)c3)c2)cc1	.	.	.	?	.	.
